# Measurements reported in ChEMBL document CHEMBL4513216, “Probing the Open Global Health Chemical Diversity Library for Multistage-Active Starting Points for Next-Generation Antimalarials” (ACS Infect Dis, 2020).
# The campaign covered roughly 69,000 compounds. About 8,600 (12%) showed an effect of 50% or more. The entries come from a sample that favours strong results as a whole.
# System: Plasmodium berghei
# Assay: Screen against P. berghei liver stage (PbLuc), transformed with Luciferase, at 10uM
# Format: functional, HepG2
# Conditions: tested at 10 uM
row,SMILES,INHIBITION [%]
1,Cc1nonc1OCCNC(=O)COc1ccc(Cl)cc1Cl,7.38
2,COCCN1CCN(Cc2cnc(C)nc2)CC1,-9.32
3,Cc1cnn(CC2CCCN2C(=O)Cn2nc(C)c(Cl)c2C)c1 (stereo unspecified),-41.5
4,CC1(C)CNC(=O)CN(C(=O)COc2ccccc2)C1,55.5
5,CCc1noc(CNCCn2cc(C)cn2)n1,-9.37
6,Cc1ccc(CN2CC(O)CN(C(=O)C3CC3)CC2=O)cc1 (stereo unspecified),7.85
7,CN(Cc1ccccn1)C(=O)C(c1ccccc1)N1CCSCC1 (stereo unspecified),33.7
8,Cc1cc(F)ccc1CCNC(=O)NCC(C)N1CCOCC1 (stereo unspecified),11.1
9,Cc1ccc(-c2nnn(CCN3C(=O)CCC3=O)n2)cc1,-47.1
10,CNC(=O)c1cn[nH]c1C1CCN(Cc2sccc2C)C1 (stereo unspecified),-14.1
11,Cc1cc(CN(C)C(=O)NCc2ccccn2)no1,-22.8
12,Cc1ccc(N2CCC(CCN3CCCC3=O)CC2)nn1,27.7
13,CN(C)CCOCC1CN(CC2CCOCC2)Cc2nnn(C)c21 (stereo unspecified),13
14,Cc1cc(CN2CCCC(CNC(=O)Cn3cccn3)C2)oc1C (stereo unspecified),57.6
15,Cc1cn2c(=O)c(-c3ccnc(N[C@@H]4CCOC4)n3)cnc2s1,17.4
16,CC(NC(=O)Nc1cc(F)ccc1N1CCCCC1)c1nncn1C (stereo unspecified),25.7
17,CCn1cnnc1CNc1nc(C)nc2scc(CC(C)C)c12,44.3
18,Cc1cccc(NC(=O)[C@@H]2CCCN2CC(=O)Nc2ccccc2)n1,76.5
19,NC(=O)CN1CCCC(Cc2ccc(N3CCOCC3)nn2)C1 (stereo unspecified),15.9
20,COCCCNC(=O)CN(C)C(=O)c1ccccc1O,20.4
21,Cc1nc(N2CCCC2)nc2c1CCN(C(=O)N1CCCC1)CC2,-23.3
22,Cc1n[nH]c(C)c1C1COCCN1c1ncnc2sccc12 (stereo unspecified),71.4

row,SMILES,INHIBITION [%]
1,CNC(=O)c1n[nH]c2c1C(c1cccc3c1OC(C)(C)C3)CC(=O)N2 (stereo unspecified),50.1
2,Cn1c(=O)c2cc(C(=O)NCc3ccccn3)ccc2n(C)c1=O,26.3
3,CC(C)N1C(=O)CO[C@H]2CCN(C(=O)c3ccc4c(c3)CCC4)CC[C@@H]21,20.105
4,Cc1ccc(-c2cc(C(=O)NCCN3CCCS3(=O)=O)[nH]n2)cc1,-8.15
5,CC(C)(C)CC(=O)NCC(=O)Nc1ccn(CCCn2ccnc2)n1,23.1
6,O=C(NCCc1cccs1)[C@]12COC[C@H]1CN(c1ncccn1)C2,52.1
7,O=C(CC1CCCC1)N1CCC(c2cc3ncccc3c(O)n2)CC1,-2.11
8,CSc1cccc(CN(C)C(=O)c2cccc(C3CCCNC3)c2)c1 (stereo unspecified),60.4
9,CCC1=N[C@@]2(CC[C@@H]3CN(Cc4ccc(Cl)cc4)C[C@@H]32)C(=O)N1C,50.6
10,CN(C)S(=O)(=O)N1C[C@H]2CCC[C@@]2(COCc2cccnc2)C1,-136
11,O=C(NC[C@]12COC[C@H]1CN(Cc1cccnc1)C2)c1ccno1,29
12,CCNC(=O)CN(CC)C(=O)c1cc(-c2cccc(Cl)c2)no1,21.5
13,NS(=O)(=O)c1cc(C(=O)N2CCCC(n3ccnc3)C2)cs1 (stereo unspecified),29.4
14,O=S(=O)(c1cncc(F)c1)N1CCC2(CCOC2)C1 (stereo unspecified),-15.4
15,COc1ccc(N2CCN(C(=O)CCn3nnnc3C)CC2(C)C)cc1,-34.8
16,CCOCC1CN(C(=O)Cc2ccccn2)Cc2cnn(CC)c21 (stereo unspecified),54.4
17,Cc1nn(CC(=O)O)c2nccc(-c3ccc(F)cc3)c12,39.5
18,Cc1cc(C)c(OCC(=O)NS(=O)(=O)c2c(C)noc2C)c(C)c1,55.1
19,COCC(=O)N1CCC(c2ccc(OC)cc2)C1 (stereo unspecified),23.6
20,CCCC1COCCN1Cc1ccc(C(=O)O)cc1 (stereo unspecified),19.8
21,CC(C)c1nc2n(n1)CC(Nc1ncnc3ccccc13)CC2 (stereo unspecified),80.5
22,CN(C)[C@@H]1CN(Cc2ccccn2)C[C@H]1c1cn(C)c2ccccc12,13.55

row,SMILES,INHIBITION [%]
1,CCOCC(=O)N1CCC2(CC1)COCCN2CCOC,12.1
2,CCS(=O)(=O)CCNC(=O)[C@@]12CNC[C@@H]1CN(C1CCCC1)C2,30.8
3,CN1CC(c2n[nH]c(=O)n2-c2cccc(Cl)c2)CC1=O (stereo unspecified),58.9
4,Cc1cc(Cl)cc(C)c1CNC1CCN(CC(=O)N(C)C)CC1,56.1
5,CCOCCN1CCN(CC(=O)N2CCC2)CC1CC (stereo unspecified),-20.2
6,Cc1cnc(C)c(N2CCN(CCCc3[nH]nc(C)c3C)CC2)n1,30.3
7,COCC(=O)N1CCCC2(CCN(c3cncnc3)C2=O)C1 (stereo unspecified),25.2
8,Cc1cc(CN2CCc3c(CNc4ncccn4)cncc3C2)oc1C,67.2
9,CC(C(=O)N1CCCN(Cc2cscn2)CC1)N1CCOCC1 (stereo unspecified),-4.3
10,Cn1ccnc1CN1CCC2(CCC(=O)N2CCN2CCCC2)CC1,35.2
11,CCSc1nnc([C@@H](N)CC(C)C)o1,-4.56
12,O=C(c1ccc(NC2CC2)nc1)N1CCC(Nc2cccnn2)CC1,11.6
13,CC(=O)N(C)Cc1nn(C)c2c1CN(Cc1ccsc1)C2,-37.9
14,Cc1cc(=O)n(CCNS(=O)(=O)c2cccc(C(F)(F)F)c2)cn1,68.5
15,c1cc(CCNc2ncnc3c2CCN(Cc2ccoc2)CC3)ccn1,12.8
16,Cc1cc(C(=O)NCc2ccnc(OCC(F)(F)F)c2)no1,-10.45
17,CC(C)(C)C(=O)NCCC(=O)NCCc1ccn(-c2ccccc2)n1,23.4
18,Cc1cccc(SC2CCN(C(=O)CCCS(N)(=O)=O)CC2)c1,32.8
19,O[C@@]1(c2ccccn2)CC[C@H]2CN(Cc3ccccn3)C[C@H]21,29.3
20,O=C(O)c1c(NC2CCC2)ncc2c1CCN(C1CCOC1)C2 (stereo unspecified),11.3
21,Cc1nc(CN2CCCC(N(C)Cc3nc(C)c(C)o3)C2)no1 (stereo unspecified),-31.8
22,Cc1cc(NC2CCc3nc(C(C)C)nn3C2)n2ncnc2n1 (stereo unspecified),49.1

row,SMILES,INHIBITION [%]
1,Cc1noc(C)c1CNC(=O)N1CCC(Cc2cnn(C)c2)C1 (stereo unspecified),20.2
2,c1ncn(CC2CN(Cc3nc(-c4ccsc4)no3)CCO2)n1 (stereo unspecified),-3.165
3,CNC(=O)[C@@]12CCO[C@@H]1CCN(Cc1scnc1C)C2,19
4,O=C1N(c2cncnc2)CCC12CCCN(Cc1ccccn1)C2 (stereo unspecified),-11.5
5,COCCNC(=O)N1CCOCC1c1c(C)nn(C)c1C (stereo unspecified),51
6,CSc1ccc(CN(CCO)Cc2nccn2C)cc1,43.9
7,Cc1occc1C(=O)N1CCc2c(CNS(C)(=O)=O)cncc2C1,6.55
8,CCN1C(=O)C2(CCOCC2)c2cc(NC(=O)c3csnn3)ccc21,-35.2
9,Cc1cccc(OCCNC(=O)CN2CCN(C)CC2C)c1 (stereo unspecified),-43.415
10,Cn1ccc2ccc(C(=O)Nc3nc[nH]n3)cc21,46.4
11,c1sc(C2CCCCC2)nc1CN1CCn2c(nnc2C2CC2)C1,38.8
12,Cc1ccc(CN2CC[C@@H](O)[C@@H]2Cc2cnn(C)c2)o1,22.9
13,CCC[C@H]1CN(CCS(C)(=O)=O)C[C@@H]1NC(=O)c1ccccn1,26.6
14,CO[C@H]1CCN(S(=O)(=O)c2cccnc2)[C@@H]2CN(CC3CC3)C[C@H]12,52
15,COCCc1noc(CN2CCCC2Cn2nc(C)cc2C)n1 (stereo unspecified),1.75
16,Cc1cc(C(=O)N[C@H]2COC[C@@H]2N2CCOCC2)c2ccc(F)cc2n1,55.4
17,CC(C)Cn1cc2nc(N)[nH]cc-2c1=O,29.2
18,CCN(CC)c1ccc(C(=O)N2CCCC2Cn2cc(C)cn2)cn1 (stereo unspecified),-4.75
19,CN(Cc1n[nH]c2c1CCC2)C(=O)c1cc(-c2cccn2C)n[nH]1,-7.53
20,COCC(=O)NCc1cc2n(n1)CCCN(Cc1ccccc1SC)C2,-46.2
21,Cc1noc(C)c1CN1CCC(N(C)Cc2nnc(C3CC3)n2C)C1 (stereo unspecified),19.2
22,O=C(NCCNC1CCN(c2nccs2)CC1)c1cccs1,55.1

row,SMILES,INHIBITION [%]
1,Cc1ncc(-c2ccnc(N[C@@H](C)CO)n2)c(C2CCCCC2)n1,47.1
2,Cc1nc(CN2C[C@@H]3COC[C@]3(COCC(=O)N(C)C)C2)cs1,43.1
3,CNS(=O)(=O)CC(=O)N(C1CC1)C1Cc2ccccc2C1,32
4,Cc1cn2c(n1)C(CNCC1=Cc3ccccc3OC1)CCC2 (stereo unspecified),88.5
5,CN(Cc1cccc(C(N)=O)c1)c1ncc(C#N)cc1Cl,61.1
6,Cc1cc(NC(=O)CCN2CCCCC2Cn2cncn2)no1 (stereo unspecified),16.9
7,c1cnc(N2CCC3(CCN(CC4CC4)CC3)CC2)nc1,-5.69
8,O=C(c1cc2c(s1)CCCC2)N1CCc2nc(C3CCCN3)ncc2C1 (stereo unspecified),49.6
9,CC(C(=O)Nc1ccon1)n1ccc(C(F)(F)F)n1 (stereo unspecified),15.1
10,Cc1ccccc1-n1ncc(C(C)N)c1C (stereo unspecified),58.4
11,Cc1ncc(C(=O)NCCNC(=O)Cc2cccc(F)c2)s1,-13.5
12,CC(C)(CO)Nc1ccc(-c2nc(-c3ccccc3F)no2)cn1,91.3
13,COc1ccccc1N1CCN(C(=O)CSC(C)C)C(C)C1 (stereo unspecified),17.6
14,Cc1ccccc1Oc1ncccc1CNS(C)(=O)=O,0.139
15,COc1ccccc1CNC(=O)CNCCn1cc(C)cn1,7.27
16,CCc1cnc(CN(C)C2CCN(CCNS(=O)(=O)CC)C2)o1 (stereo unspecified),-42
17,CS(=O)(=O)c1cn[nH]c1C1CCCN(C(=O)CN2CCOCC2)C1 (stereo unspecified),20.8
18,Cn1cc(CN2CCC3(CC2)CC(c2ccncc2)C(=O)N3)cn1 (stereo unspecified),36.4
